Test results taken from the supplement of paper PMC5919970.
Structures can show the parent of a compound that is named as a salt. In all, about 2,000 compounds were measured (“fractional viability relative to vehicle”: median about 0.92, lowest 2% from about 0.11 on). The list comes from a sample in which the lowest values are over-represented; it also holds similar structures and randomly drawn compounds.

Test system: TYKNU
Assay: fractional viability relative to vehicle; TYKNU is a high-grade serous ovarian cancer line; higher = less growth inhibition
Conditions: 72 h, genotype: OPA1 knockout (sgOPA1 #2)
Method in brief: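 TYKNU control cells or lentiCRISPRv2 knockout derivatives were plated at 500 cells per well in duplicate into drug-stamped 384-well plates holding a ~2100-compound library at 2 or 10 μM. Culture was in RPMI 1640 with 10% FBS at 37 °C in 5% CO2, with 72 h of drug treatment. Viability was measured by Cell Titer Glo luminescence, and the averaged duplicate treatment wells were normalised to duplicate control wells at the same plate position.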

| Compound | fractional viability (2uM) | fractional viability (10uM) |
| --- | --- | --- |
| CC(C)C[C@@H]1NC(=O)[C@@H](C(C)C)NC(=O)[C@@H]2CCCN2C(=O)[C@@H](CC(=O)O)NC(=O)[C@@H](Cc2c[nH]c3ccccc23)NC1=O | 0.722 | 0.866 |
| COc1cc(O)c(CC=C(C)C)c(O)c1C(=O)/C=C/c1ccc(O)cc1 [Xanthohumol] | 0.841 | 0.772 |
| Nc1cccc(S(=O)(=O)N2CCCN(S(=O)(=O)c3ccc4c(c3)OCCO4)CC2)c1 | 0.783 | 0.849 |
| CN(C)C(=S)NN=C(c1ccccn1)c1ccccn1 | 0.572 | 0.755 |
| OCCn1cc(-c2ccc3c(c2)CC/C3=N\O)c(-c2ccncc2)n1 | 1.14 | 0.942 |
| CC1(C)CC[C@]2(NC(=O)C(C)(F)F)CC[C@]3(C)[C@H](C(=O)C=C4[C@@]5(C)C=C(C#N)C(=O)C(C)(C)[C@@H]5CC[C@]43C)[C@@H]2C1 [Omaveloxolone (RTA-408)] | 0.166 | 0.0407 |
| COc1cc(OC)c(C(=O)CCCN2CCCC2)c(OC)c1 [Buflomedil HCl] | 0.851 | 0.685 |
| CNCc1ccc(-c2cc(-c3nc(-c4ccc(S(=O)(=O)C(C)C)cc4)cnc3N)on2)cc1 | 0.792 | 0.849 |
| CN(CCOc1ccc(NS(C)(=O)=O)cc1)CCc1ccc(NS(C)(=O)=O)cc1 [Dofetilide] | 1.08 | 0.78 |
| Oc1ccc(-c2nc(-c3ccc(F)cc3)c(-c3ccncc3)[nH]2)cc1 | 1.48 | 1.09 |
| CC(=O)c1cc([N+](=O)[O-])c(Sc2cccc(Cl)c2Cl)s1 | 0.895 | 0.2 |
| NC(CO)(CO)CO [Trometamol] | 0.883 | 0.842 |
| Cn1nnc(-c2ccc3c(c2)[nH]c2nc(Cc4ccccc4)nc(NC4CCC(N)CC4)c23)n1 (stereo not given) | 1.01 | 0.765 |
| C=CC(=O)Nc1cccc(C)c1Nc1ncc2cc(-c3c(Cl)c(OC)cc(OC)c3Cl)ccc2n1 | 0.676 | 0.37 |
| Cc1nc(-c2cccnc2)sc1C(=O)Nc1ccccc1-c1cn2c(CN3CCOCC3)csc2n1 | 0.748 | 0.855 |
| CCC[C@H](Nc1nc(-c2ccc(NC(=O)NCC)c(OC)c2)ncc1C)c1cccnc1 [CYT997 (Lexibulin)] | 0.378 | 0.361 |
| O=C(COc1ccc(Cl)cc1)NC1CCC(NC(=O)COc2ccc(Cl)cc2)CC1 (stereo not drawn) [ISRIB (trans-isomer)] | 1.09 | 0.976 |
| COc1ccc(CCc2nc3cc(-c4c(C)noc4C)ccc3n2C[C@H](C)N2CCOCC2)cc1Cl | 0.813 | 0.639 |
| CCc1ccc(OCc2ccccc2C(=O)Nc2ccc3nc(C)cc(N)c3c2)cc1 | 0.16 | 0.0251 |
| CCS(=O)(=O)Nc1ccc2c(c1)/C(=C(/Nc1ccc(CN3CCCCC3)cc1)c1ccccc1)C(=O)N2 [Hesperadin] | 0.544 | 0.113 |
| CC(C)NCCCn1c(Sc2cc3c(cc2I)OCO3)nc2c(N)ncnc21 | 0.428 | 0.48 |
| C[C@H](NC(=O)[C@@H](O)c1cc(F)cc(F)c1)C(=O)N[C@@H]1C(=O)N(C)c2ccccc2-c2ccccc21 | 1.2 | 1.02 |
| COc1ccc(C2=N[C@H](c3ccc(Cl)cc3)[C@H](c3ccc(Cl)cc3)N2C(=O)N2CCNC(=O)C2)c(OC(C)C)c1 [Nutlin-3b] | 0.806 | 0.737 |
| COc1cccc2c1C(=O)c1c(O)c3c(c(O)c1C2=O)C[C@@](O)(C(C)=O)C[C@@H]3O[C@H]1C[C@H](N)[C@H](O)[C@H](C)O1 [Daunorubicin HCl] | 0.568 | 0.108 |

| Compound | fractional viability (2uM) | fractional viability (10uM) |
| --- | --- | --- |
| COc1cc2nc(N3CCCN(C)CC3)nc(NC3CCN(Cc4ccccc4)CC3)c2cc1OC | 0.506 | 0.0546 |
| CN1CCN(c2ccc3nc(-c4c(N)c5c(F)cccc5[nH]c4=O)[nH]c3c2)CC1 [Dovitinib (TKI-258, CHIR-258)] | 0.815 | 0.25 |
| CCOC(=O)[C@@H](N)Cc1ccc(-c2cc(O[C@H](c3ccc(Cl)cc3-n3ccc(C)n3)C(F)(F)F)nc(N)n2)cc1 [Telotristat Etiprate (LX 1606 Hippurate)] | 0.935 | 0.335 |
| O=C(CCCCCCC(=O)Nc1ccc([C@H]2O[C@@H](CSc3nc(-c4ccccc4)c(-c4ccccc4)o3)C[C@@H](c3ccc(CO)cc3)O2)cc1)NO [Tubacin] | 1.06 | 0.628 |
| COc1cc2/c(=N/c3ccc(Br)cc3F)nc[nH]c2cc1OCC1CCN(C)CC1 [Vandetanib (ZD6474)] | 1.31 | 0.638 |
| C[C@@]1(c2cc(-c3cncnc3)c(F)cc2F)CCSC(N)=N1 | 1.12 | 0.948 |
| NC(=O)N/N=C/c1ccc([N+](=O)[O-])o1 [Nitrofural] | 1.55 | 1.47 |
| CN1CCN(c2ccc(C(=O)Nc3n[nH]c4ccc(Cc5cc(F)cc(F)c5)cc34)c(NC3CCOCC3)c2)CC1 [Entrectinib (RXDX-101)] | 0.712 | 0.113 |
| O=C(Nc1ccccc1-c1cn2c(CN3CCNCC3)csc2n1)c1cnc2ccccc2n1 | 1.19 | 0.0331 |
| CN1CCN(c2ccc3nc(-c4c(N)c5c(F)cccc5[nH]c4=O)[nH]c3c2)CC1 [Dovitinib (TKI258) Lactate] | 0.815 | 0.0801 |
| O=C(O)c1ccccc1 [Benzoic Acid] | 0.885 | 0.957 |
| CN1CCC(COc2cnc(-c3cccc(Cn4nc(-c5cccc(C#N)c5)ccc4=O)c3)nc2)CC1 | 0.78 | 0.216 |
| N[C@H]1CC[C@H](N[C@@H]2C[C@H]2c2ccccc2)CC1 | 0.794 | 0.89 |
| COc1cc(-c2ncn(/C=C\C(=O)OC(C)C)n2)cc(C(F)(F)F)c1 | 0.22 | 0.259 |
| CN(CC(=O)N(Cc1ccc(C2CCCCC2)cc1)c1ccc(C(=O)O)cc1)S(=O)(=O)c1c(F)c(F)c(F)c(F)c1F | 0.662 | 0.0586 |
| O=C(O)CSc1cc(NS(=O)(=O)c2ccc(Br)cc2)c2ccccc2c1O | 0.835 | 0.365 |
| CC(C)(C)OC(=O)Nc1ccc(-c2cc(C(=O)NCCCCCCC(=O)NO)no2)cc1 | 0.367 | 0.171 |
| CCCc1cc2c(N3CCN(C4=NCC(C)(C)S4)CC3)ncnc2s1 [MI-2 (Menin-MLL Inhibitor)] | 0.828 | 0.711 |
| CS(=O)(=O)CCNCc1ccc(-c2ccc3ncnc(Nc4ccc(OCc5cccc(F)c5)c(Cl)c4)c3c2)o1 | 1.05 | 0.369 |
| O=C1C(=O)N(Cc2ccc(Cl)c(Cl)c2)c2ccccc21 [Apoptosis Activator 2] | 0.461 | 0.287 |
| CC(=O)Nc1ccc(C(=O)Nc2ccccc2N)cc1 [CI994 (Tacedinaline)] | 0.755 | 0.434 |
| CC(C)C[C@H](NP(=O)(O)O[C@@H]1O[C@@H](C)[C@H](O)[C@@H](O)[C@H]1O)C(=O)N[C@@H](Cc1c[nH]c2ccccc12)C(=O)O [Phosphoramidon Disodium Salt] | 0.899 | 0.879 |
| CNS(=O)(=O)Nc1nccc(Cc2c(C)c3ccc(Oc4ncccn4)cc3oc2=O)c1F | 0.508 | 0.376 |
| CCOC(=O)c1ccc(NC2CCCCC2)c(N)c1 [Ferrostatin-1 (Fer-1)] | 1.03 | 0.934 |

| Compound | fractional viability (2uM) | fractional viability (10uM) |
| --- | --- | --- |
| COC[C@H](NC(=O)c1cnc(C)s1)C(=O)N[C@@H](COC)C(=O)N[C@@H](Cc1ccccc1)C(=O)[C@@]1(C)CO1 [Oprozomib (ONX 0912)] | 0.153 | 0.136 |
| CNC1CCC(N(Cc2cccc(-c3ccncc3)c2)C(=O)c2sc3ccccc3c2Cl)CC1 (stereo not given) [Smoothened Agonist (SAG) HCl] | 0.918 | 0.259 |
| Cc1cc(Cn2cnc3c2CC(C(=O)O)N(C(=O)C(c2ccccc2)c2ccccc2)C3)ccc1N(C)C (stereo not given) | 0.986 | 0.95 |
| Cc1ccc(C(=O)Nc2ccc(CN3CCN(C)CC3)c(C(F)(F)F)c2)cc1C#Cc1cnc2cccnn12 | 0.67 | 0.106 |
| Cc1cc(Nc2ccc(NC(=O)c3ccc(Nc4ccnc5ccccc45)cc3)cc2)nc(N)n1 | 0.043 | 0.0318 |
| COc1ccc(-c2cnc3c(-c4cccc5ncccc45)cnn3c2)cc1 | 1.15 | 1.2 |
| Cn1sc(=O)n(Cc2ccccc2)c1=O | 0.609 | 0.104 |
| OCCOc1ccc(/C(=C(/CCCl)c2ccccc2)c2ccccc2)cc1 [Ospemifene] | 0.854 | 0.735 |
| COc1cc2nc(N3CCN(C(=O)C4CCCO4)CC3)nc(N)c2cc1OC (stereo not given) [Terazosin HCl] | 1.14 | 1.15 |
| CCCCCCCCCCCCc1ccc(S(=O)(=O)Nc2nncs2)cc1 | 1.06 | 1.05 |
| OCCn1cc(-c2cnc3nnn(Cc4ccc5ncccc5c4)c3n2)cn1 | 1.09 | 1.14 |
| Cc1ccc([N+](=O)[O-])cc1S(=O)(=O)N(C)/N=C/c1cnc2ccc(Br)cn12 | 0.428 | 0.422 |
| O=C(c1cc(Cc2n[nH]c(=O)c3ccccc23)ccc1F)N1CCN(C(=O)C2CC2)CC1 | 1.03 | 0.936 |
| N#Cc1c(NC(=O)c2cccc3ccccc23)sc2c1CCCC2 [JNK Inhibitor IX] | 0.428 | 0.386 |
| Cc1ccc(S(=O)(=O)/C=C/C#N)cc1 | 0.121 | 0.09 |
| Cn1ncnc1[C@H]1c2n[nH]c(=O)c3cc(F)cc(c23)N[C@@H]1c1ccc(F)cc1 | 0.905 | 0.986 |
| C[C@H](CCC(=O)NCCS(=O)(=O)O)[C@H]1CC[C@H]2[C@@H]3[C@@H](O)C[C@@H]4C[C@H](O)CC[C@]4(C)[C@H]3CC[C@]12C [Sodium Tauroursodeoxycholate (TUDC)] | 0.832 | 0.834 |
| C=CC(=O)Nc1ccc2ncnc(Nc3cccc(Br)c3)c2c1 | 0.982 | 0.588 |
| O=C1NCCCc2c1oc1ccc(O)cc21 | 1.1 | 1.15 |
| CCn1c(=O)c(-c2ccc(-c3cncs3)cc2Cl)cc2cnc(Nc3ccc(N4CCN(C)CC4)cc3)nc21 | 0.914 | 0.64 |
| CN[C@@H](C)C(=O)N[C@H](C(=O)N1CCC[C@H]1c1nc(C(=O)c2ccc(F)cc2)cs1)C1CCCCC1 | 0.719 | 0.643 |
| O=C(NCc1ccncc1)C12CC3CC(C1)CC(c1ccc(Cl)cc1)(C3)C2 | 1.06 | 0.861 |
